The panel holds about 79,000 compounds, 15% with a hit somewhere; the sample as a whole holds those more often. The source made the active and inactive calls. No stated cut-off is given here; in the data, active means growth inhibition above about 70%; inactive means the rest.
What was measured:
[1] = NCI Yeast Anticancer Drug Screen. Data for the rad52 strain (AID 147);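 further: 0% = growth of vehicle-treated control cultures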; conditions: S. cerevisiae rad52 mutant growth inhibition, active compounds read high
Outline: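 The repair-mutant yeast strain was incubated with compounds, then growth was read and inhibition derived relative to vehicle.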

[2] = NCI Yeast Anticancer Drug Screen. Data for the wt1 strain (AID 149);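 further: 0% = growth of vehicle-treated wt1 cultures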; conditions: S. cerevisiae wt1 strain (SPY 50644) growth inhibition, active compounds read high
Outline: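 Using yeast strain wt1, compound-induced growth inhibition was determined against vehicle-treated cultures.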

[3] = NCI Yeast Anticancer Drug Screen. Data for the rad50EPP+ strain (AID 151);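 further: 0% = growth of vehicle-treated control cultures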; conditions: S. cerevisiae rad50 mutant strain, active compounds read high
Outline: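 Vehicle-normalised growth inhibition; rad50EPP+ yeast strain, altered in DNA damage repair, compound-treated.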

[4] = NCI Yeast Anticancer Drug Screen. Data for the mgt1 strain (AID 153); conditions: S. cerevisiae mgt1 mutant growth inhibition, active compounds read high
Outline: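 Vehicle-normalized growth inhibition is determined in mgt1 yeast, a strain selected for a defined alteration in DNA repair or cell cycle control.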

[5] = NCI Yeast Anticancer Drug Screen. Data for the rad50 strain (AID 155);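 further: 0% = growth of vehicle-only cultures of the same strain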; conditions: S. cerevisiae rad50 strain growth inhibition, active compounds read high
Outline: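 Relative growth inhibition (compound vs vehicle) was measured in yeast with a defined repair-gene alteration.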

[6] = NCI Yeast Anticancer Drug Screen. Data for the mec2-1 strain (AID 157); conditions: S. cerevisiae mec2-1 strain, active compounds read high
Outline: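 Mutant yeast (mec2-1) grown with compound; growth inhibition relative to vehicle control reported.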

[7] = NCI Yeast Anticancer Drug Screen. Data for the rad14 strain (AID 159);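 further: 0% = growth of vehicle-treated control cultures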; conditions: S. cerevisiae rad14 strain growth inhibition, active compounds read high
Outline: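 Screen for anticancer potential: a yeast strain altered in DNA damage repair is grown with compound, and reduced growth is quantified against vehicle controls.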

[8] = NCI Yeast Anticancer Drug Screen. Data for the sgs1 mgt1 strain (AID 161);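 further: 0% = growth of cultures given vehicle only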; conditions: S. cerevisiae sgs1 mgt1 strain, active compounds read high
Outline: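 Compounds are added to genetically altered yeast, and growth is compared with cultures given vehicle alone to give percent inhibition.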

[9] = NCI Yeast Anticancer Drug Screen. Data for the CLN2oe strain (AID 163);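 further: 0% = growth of vehicle-only control cultures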; conditions: S. cerevisiae CLN2oe strain, active compounds read high
Outline: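 Compounds are applied to yeast harbouring a defined cell-cycle control change; reduced growth compared with vehicle-treated controls gives the value.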

[10] = NCI Yeast Anticancer Drug Screen. Data for the cln2 rad14 strain (AID 165);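 further: 0% = growth equal to vehicle treated cultures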; conditions: S. cerevisiae cln2 rad14 strain, active compounds read high
Outline: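 Readout is yeast growth inhibition versus vehicle-treated controls, using a strain with cln2 and rad14 alterations exposed to compound.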

[11] = NCI Yeast Anticancer Drug Screen. Data for the bub3 strain (AID 167); conditions: S. cerevisiae bub3 mutant strain, active compounds read high
Outline: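 Screening used yeast with an engineered genetic alteration affecting cell cycle control. Compound-exposed cultures were compared with vehicle cultures, and reduced growth was taken as inhibition.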

[12] = NCI Yeast Anticancer Drug Screen. Data for the wt2 strain (AID 169);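 further: 0% = growth of vehicle-treated yeast cultures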; conditions: S. cerevisiae wt2 strain growth inhibition, active compounds read high
Outline: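 Against vehicle-treated controls, the growth of yeast exposed to each compound was compared, and the inhibition was recorded.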

[13] = NCI Yeast Anticancer Drug Screen. Data for the mlh1 strain (AID 171);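 further: 0% = growth of vehicle-treated control cultures of the same strain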; conditions: S. cerevisiae mlh1 strain growth inhibition, active compounds read high
Outline: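 Measured: yeast growth. Reference: vehicle-treated controls. Organism: strain with a defined alteration affecting DNA damage repair or cell cycle control, treated with compound.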

[14] = NCI Yeast Anticancer Drug Screen. Data for the sgs1 strain (AID 173);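 further: 0% = growth of vehicle-only control cultures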; conditions: S. cerevisiae sgs1 mutant, active compounds read high
Outline: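 Each compound was added to cultures of the altered yeast strain. Growth was recorded, and inhibition was derived by comparison with vehicle controls.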

[15] = NCI Yeast Anticancer Drug Screen. Data for the mlh1 rad18 strain (AID 175); conditions: S. cerevisiae mlh1 rad18 strain growth inhibition, active compounds read high
Outline: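 Genetically defined yeast (DNA repair-deficient) exposed to compounds; growth inhibition determined relative to vehicle.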

[16] = NCI Yeast Anticancer Drug Screen. Data for the rad18 strain (AID 177); conditions: S. cerevisiae rad18 mutant growth inhibition, active compounds read high
Outline: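 Vehicle-treated cultures served as the baseline for scoring compound-induced growth inhibition in DNA-repair-mutant yeast.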

[17] = at 5.0 µM (retest, dose inferred, filed as 0.5)
[18] = at 50.0 µM (retest, dose inferred, filed as 5.0)

Measured: growth inhibition

O=C1CSC(c2ccccc2)N1c1ccc(-c2ccc(-n3c(-c4ccccc4)nc4ccccc4c3=O)cc2)cc1 (stereo unspecified)
active: [8]; at 50.0 µM 91.1% | [11]; [18] 77% | [11]; at 50.0 µM 82.3% | [15]; [18] 83% | [15]; at 50.0 µM 82.7%
inactive: [1]; at 1.2 µM 0% | [1]; at 3.7 µM 1% | [1]; at 11.0 µM 3% | [1]; at 33.0 µM 6% | [1]; at 100.0 µM 38% | [2]; at 1.2 µM -2% | [2]; at 3.7 µM 0% | [2]; at 11.0 µM -2% | [2]; at 33.0 µM -19% | [2]; at 100.0 µM -7% | [3]; at 1.2 µM 3% | [3]; at 3.7 µM 9% | [3]; at 11.0 µM 15% | [3]; at 33.0 µM 20% | [3]; at 100.0 µM 24% | [4]; at 1.2 µM 0% | [4]; at 3.7 µM 1% | [4]; at 11.0 µM 0% | [4]; at 33.0 µM 22% | [4]; at 100.0 µM 64% | [5]; at 1.2 µM 0% | [5]; at 3.7 µM 1% | [5]; [17] -2% | [5]; at 11.0 µM 2% | [5]; at 33.0 µM 13% | [5]; [18] 44% | [5]; at 50.0 µM 57.1% | [5]; at 100.0 µM 43% | [6]; at 1.2 µM 0% | [6]; at 3.7 µM -1% | [6]; [17] -1% | [6]; at 11.0 µM 2% | [6]; at 33.0 µM 4% | [6]; [18] 27% | [6]; at 50.0 µM 30.7% | [6]; at 100.0 µM 40% | [7]; at 1.2 µM 1% | [7]; at 3.7 µM 7% | [7]; at 11.0 µM 14% | [7]; at 33.0 µM 36% | [7]; at 100.0 µM 44% | [8]; [17] 6% | [8]; [18] 45% | [9]; at 1.2 µM 5% | [9]; at 3.7 µM 3% | [9]; at 11.0 µM 6% | [9]; at 33.0 µM 6% | [9]; at 100.0 µM 10% | [10]; [17] 40% | [10]; [18] -1% | [10]; at 50.0 µM 36% | [11]; at 1.2 µM 2% | [11]; at 3.7 µM 5% | [11]; [17] 3% | [11]; at 11.0 µM 12% | [11]; at 33.0 µM 23% | [11]; at 100.0 µM 59% | [12]; at 1.2 µM 0% | [12]; at 3.7 µM -3% | [12]; at 11.0 µM -2% | [12]; at 33.0 µM 7% | [12]; at 100.0 µM 28% | [13]; at 1.2 µM -1% | [13]; at 3.7 µM -2% | [13]; at 11.0 µM -1% | [13]; at 33.0 µM 14% | [13]; at 100.0 µM 54% | [14]; at 1.2 µM 1% | [14]; at 3.7 µM 1% | [14]; at 11.0 µM 6% | [14]; at 33.0 µM 23% | [14]; at 100.0 µM 46% | [15]; [17] -20% | [16]; at 1.2 µM -1% | [16]; at 3.7 µM 2% | [16]; at 11.0 µM 8% | [16]; at 33.0 µM 15% | [16]; at 100.0 µM 20%

O=C(O)c1c2ccc(Cl)cc2nc2[nH]c(=O)[nH]c(=O)c12
active: [11]; [18] 82% | [11]; at 50.0 µM 79.5%
inactive: [1]; at 1.2 µM -38% | [1]; at 3.7 µM -34% | [1]; at 11.0 µM -25% | [1]; at 33.0 µM -30% | [1]; at 100.0 µM -13% | [2]; at 1.2 µM -37% | [2]; at 3.7 µM -35% | [2]; at 11.0 µM -44% | [2]; at 33.0 µM -38% | [2]; at 100.0 µM -18% | [3]; at 1.2 µM -13% | [3]; at 3.7 µM -46% | [3]; at 11.0 µM -10% | [3]; at 33.0 µM 28% | [3]; at 100.0 µM 50% | [4]; at 1.2 µM -37% | [4]; at 3.7 µM -31% | [4]; at 11.0 µM -35% | [4]; at 33.0 µM -5% | [4]; at 100.0 µM 17% | [5]; at 1.2 µM -56% | [5]; at 3.7 µM -28% | [5]; [17] 47% | [5]; at 11.0 µM -32% | [5]; at 33.0 µM -23% | [5]; [18] 45% | [5]; at 50.0 µM 29.4% | [5]; at 100.0 µM 36% | [6]; at 1.2 µM -63% | [6]; at 3.7 µM -50% | [6]; [17] 47% | [6]; at 11.0 µM -37% | [6]; at 33.0 µM -43% | [6]; [18] 52% | [6]; at 50.0 µM 36.9% | [6]; at 100.0 µM -30% | [7]; at 1.2 µM -14% | [7]; at 3.7 µM -16% | [7]; at 11.0 µM -21% | [7]; at 33.0 µM -22% | [7]; at 100.0 µM 3% | [8]; [17] 13% | [8]; [18] 26% | [8]; at 50.0 µM 27.6% | [9]; at 1.2 µM -45% | [9]; at 3.7 µM -33% | [9]; at 11.0 µM -24% | [9]; at 33.0 µM -13% | [9]; at 100.0 µM -1% | [10]; [17] 64% | [10]; [18] 12% | [10]; at 50.0 µM 9.2% | [11]; at 1.2 µM -57% | [11]; at 3.7 µM -40% | [11]; [17] 36% | [11]; at 11.0 µM -29% | [11]; at 33.0 µM -5% | [11]; at 100.0 µM 50% | [12]; at 1.2 µM -30% | [12]; at 3.7 µM -33% | [12]; at 11.0 µM -25% | [12]; at 33.0 µM -23% | [12]; at 100.0 µM 4% | [13]; at 1.2 µM -29% | [13]; at 3.7 µM -24% | [13]; at 11.0 µM -29% | [13]; at 33.0 µM -11% | [13]; at 100.0 µM 30% | [14]; at 1.2 µM -39% | [14]; at 3.7 µM -31% | [14]; at 11.0 µM -26% | [14]; at 33.0 µM -10% | [14]; at 100.0 µM 1% | [15]; [17] 45% | [15]; [18] 54% | [15]; at 50.0 µM 31.7% | [16]; at 1.2 µM -21% | [16]; at 3.7 µM -17% | [16]; at 11.0 µM -9% | [16]; at 33.0 µM -1% | [16]; at 100.0 µM 7%
